Test results reported in PubChem BioAssay (EPA / NIEHS).
Records with an inconclusive call do not appear. Activity calls are given as the source filed them. The calls were made as follows: active = hit-call score of the fitted dose curve at least 0.9, where 1 is the maximum; inconclusive = response in the unintended direction; inactive = score below 0.9.

Assay: CCTE_Mundy_HCI_iCellGluta_NOG_NeuronCount: CCTE's Neurite Outgrowth Assay in iCellGluta cells for Neuron Count, Mundy Lab (AID 2284340);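 also: cells fixed about 48 h after compound addition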
Summary of the method: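 Neuron count read by automated high-content imaging of Hoechst 33342 and betaIII-tubulin/Alexa Fluor-488 labelling in human iPSC glutamatergic neurons. Activity fitted relative to DMSO.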

## CC(=O)Oc1ccccc1C(=O)O
  outcome: inactive

## C[Si]1(C)O[Si](C)(C)O[Si](C)(C)O[Si](C)(C)O1
  outcome: inactive
